# Results reported in PubChem BioAssay (NCATS).
# Records with an inconclusive call do not appear. Active and inactive are the calls of the source. Calls follow the shape of the dose curve; as a rule, active = well fitted inhibition curve with a large enough effect; inconclusive = small, poorly fitted or top-dose-only effect; inactive = flat fitted curve, though single readings scatter. Peptide text beside a SMILES is read from it.
# Test system: W2
# Test: qHTS profiling for inhibitors of Plasmodium falciparum proliferation (AID 504749); also: nearly all actives have a fitted effect of over 60% in size;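 as to activity, negative = inhibition: 0% = DMSO vehicle and full inhibition = artemisinin control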
# Settings: P. falciparum in erythrocytes, SYBR Green DNA, 72 h; series mostly up to 28.7 µM; activity, negative = inhibition: at the top concentration
# In short: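 Parasite proliferation within erythrocytes, 72 h exposure. Endpoint: SYBR Green I fluorescence after overnight lysis at room temperature. Controls: 0.29 uM artemisinin, DMSO.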
# Potency is read from the fitted curve at half-maximal effect.
Structure (SMILES),Potency,"activity, negative = inhibition"
CCOC(=O)C1=C(C)NC(C)=C(C(=O)OCC)C1c1ccccc1C=CC(=O)OC(C)(C)C,6.75 µM (active),
CC1=C(/C=C/C(C)=C/C=C/C(C)=C/C=C/C=C(C)/C=C/C=C(C)/C=C/C2=C(C)C(=O)CCC2(C)C)C(C)(C)CCC1=O,,13% (inactive)
NC(=O)c1ncn(C2OC(CO)C(O)C2O)n1 (stereo not drawn),,-8.46% (inactive)
Cc1ccccc1,,3.92% (inactive)
COC(=O)CCC(=O)CN,,-12.3% (inactive)
COC(F)(F)C(Cl)Cl,,2.43% (inactive)
CCOc1ccc(N=Nc2ccc(N)cc2N)cc1,,-28.9% (inactive)
Cc1cc(C(=O)NNCc2ccccc2)no1,,-0.66% [at 12.8 µM] (inactive)
CC[N+](C)(C)Cc1ccccc1Br,,-1.73% [at 12.8 µM] (inactive)
CC(=O)N[C@@H](CC(=O)O)C(=O)N[C@@H](CCC(=O)O)C(=O)O (Ac-Asp-Glu-OH),,-4.37% (inactive)
CO[C@H]1C[C@@H]2CC[C@@H](C)[C@@](O)(O2)C(=O)C(=O)N2CCCC[C@H]2C(=O)O[C@H]([C@H](C)C[C@@H]2CC[C@@H](OCCO)[C@H](OC)C2)CC(=O)[C@H](C)/C=C(\C)[C@@H](O)[C@@H](OC)C(=O)[C@H](C)C[C@H](C)/C=C/C=C/C=C/1C,0.757 µM (active),
CCCCCCOc1ccc(C(=N)N(CCCC)CCCC)c2ccccc12,3.38 µM (active),
CCCC(=O)Nc1ncnc2c1ncn2C1OC2COP(=O)(O)OC2C1OC(=O)CCC (stereo not drawn),,-4.53% (inactive)
CC(Cc1ccc(O)c(O)c1)C(C)Cc1ccc(O)c(O)c1 (stereo not drawn),15.1 µM (active),
CCCCCCC(O)C/C=C/CCCCCCCC(=O)O (stereo not drawn),,11.7% (inactive)
CC(C)=O,,0.606% (inactive)
C[C@]12O[C@H](C[C@]1(O)CO)n1c3ccccc3c3c4c(c5c6ccccc6n2c5c31)CNC4=O,0.239 µM (active),
CCCCCCCCCCCCCCCC(=O)OCC(COC(=O)CCCCCCCCCCCCCCC)OC(=O)CCCCCCCCCCCCCCC,,12.9% (inactive)
C[C@H]1C[C@H]2[C@@H]3CCC4=CC(=O)C=C[C@]4(C)[C@@]3(F)[C@@H](O)C[C@]2(C)[C@@]1(O)C(=O)CO,,3.57% (inactive)
Cc1ccccc1OCC(O)CNCCOc1ccc(C(N)=O)cc1 (stereo not drawn),,12.3% (inactive)
O=C(O)CN(CCN(CC(=O)O)CC(=O)O)CC(=O)O,,1.06% (inactive)
Oc1cc(O)c2c(c1)OC(c1ccc(O)c(O)c1)C(O)C2 (stereo not drawn),,-15% (inactive)
C[C@@H]1CCC2[C@@H](C)[C@@H](O)O[C@@H]3O[C@@]4(C)CC[C@@H]1[C@@]23OO4 (stereo partly drawn),0.0005 µM (active),
O=C1CSC2(CCN(CCCN3c4ccccc4Sc4ccc(Cl)cc43)CC2)N1,4.78 µM (active),
CC(NNC(=O)c1ccccc1)c1ccccc1 (stereo not drawn),,0.851% (inactive)
CCOC(C)=O,,4.28% (inactive)
COc1cc(-c2ccc(-[n+]3nc(-c4ccccc4)nn3-c3ccc([N+](=O)[O-])cc3)c(OC)c2)ccc1-[n+]1nc(-c2ccccc2)nn1-c1ccc([N+](=O)[O-])cc1,12 µM (active),
NC1C2CN(c3nc4c(cc3F)c(=O)c(C(=O)O)cn4-c3ccc(F)cc3F)CC12 (stereo not drawn),6.75 µM (active),
